This excerpt belongs to a sample that is enriched for hits.
S aureus helic – inhibitors of S. aureus replicative helicase, primary screen, biochemical, fluorescence unwinding readout | replicative DNA helicase (DnaC/DnaB), Staphylococcus aureus | purified S. aureus helicase, fluorescence unwinding assay | inhibition, % (no concentration beside the values) | 120,000 compounds, 0.05% hits; in the data active = inhibition above about 25%, passing the limit was not always enough;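 note: 0% = mean of negative control wells and 100% = mean of positive control wells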
Sa growth inh – S. aureus growth inhibition at 42 and 30 °C, primary screen, LtaS inhibitor project, RN4220, two temperatures | OD600, 20 h, 42 °C; active compounds read low | relative growth, % (no concentration beside the values) | 170,000 compounds, 0.53% hits;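 active = relative growth at most 50% at the other temperature and 20+ points below 30 °C, or under 10% at both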
HCMV NEC inh – inhibitors of HCMV UL50-UL53 interaction, biochemical, HTRF | HCMV UL50-UL53 nuclear egress complex (human cytomegalovirus) | normalized percent inhibition | inhibition, % (no concentration beside the values) | 190,000 compounds, 0.15% hits | AID 1918969, 2023; in the data active = inhibition above about 27%, passing the limit was not always enough
Active calls of the source: *; nt = not tested or not shown.

SMILES	S aureus helic	Sa growth inh	HCMV NEC inh
COCc1nnc(NS(=O)(=O)c2ccc(OC)cc2)s1	8	95	nt
Cn1c(CN2CCCC2)nc2cc(NS(=O)(=O)c3ccc(F)cc3)ccc21	16	108	-3
COC(=O)C1=CN(C23CC4CC(CC(C4)C2)C3)C=C(C(=O)OC)C1c1ccc(F)cc1	7	86	nt
O=C(Nc1nnc(-c2ccc(Cl)cc2)o1)C1CC1	6	2.6*	1
CC(C)n1c(=N)c(C#N)cc2c(=O)n3ccccc3nc21	-88	94	-26
O=S1(=O)c2ccccc2NC(c2ccccc2Cl)N1Cc1ccccc1 (centres undefined)	nt	nt	-10
O=C(O)CNCC(O)Cn1c2ccccc2c2ccccc21 (centres undefined)	22	110	-16
Cc1ccc(S(=O)(=O)C(F)(F)F)cc1	3	107	-4
CCOC(=O)c1cccc2c1-c1ccccc1/C2=N/O	4	44*	nt
COc1ccc(OC)c(CNC(=O)c2ccc3noc(-c4ccc(Cl)cc4)c3c2)c1	nt	nt	-12
COc1ccc(CCC(O)C2(O)CCCCC2)cc1 (centres undefined)	15	91	6
c1ccc2c(-c3nn4c(-c5ccncc5)nnc4s3)c[nH]c2c1	nt	nt	-3
CCOc1ccc(OCCCCn2ccnc2)cc1	4	120	-8
O=C(CSc1nc2c(sc3ncccc32)c(=O)n1Cc1ccccc1)Nc1ccc(F)c(F)c1	nt	nt	68*
Oc1c(CN2CCCCC2)cc(Cl)c2cccnc12	13	nt	-24
Cc1c(NC(=O)c2ccc(C(=O)O)cc2C(=O)O)c(=O)n(-c2ccccc2)n1C	-37	88	-25
N#CC(C#N)=C(Nc1ccccc1Cl)SCc1cccc(F)c1	1	0.1*	-15
COc1c(C)cnc2c1c(=O)n(CC(=O)NCc1ccc3c(c1)OCO3)c(=O)n2C	nt	nt	-1
COc1ccc(S(N)(=O)=O)cc1C(=O)NCc1ccc2c(c1)OCO2	-6	92	-6
N#Cc1c(N)nc(SCC(=O)c2ccc3ccccc3c2)c(C#N)c1-c1ccccc1	nt	nt	21*
CC[C@H]1OC(=O)[C@H](C)C(O[C@H]2C[C@@](C)(OC)[C@@H](O)[C@H](C)O2)[C@H](C)[C@@H](OC2O[C@H](C)C[C@H](N(C)C)[C@H]2O)[C@](C)(O)C[C@@H](C)CN(C)[C@H](C)[C@@H](O)[C@]1(C)O (some centres undefined)	nt	nt	1
Cc1cc(C)c2nc(/N=C(\N)NC(=O)C(C)(C)C)nc(C)c2c1	22	91	-16
CC1(c2ccc3c(c2)OCO3)NC(=O)N(CC(=O)c2ccc3c(c2)CCC3)C1=O (centres undefined)	18	107	-18
Nc1ccc2nsnc2c1	5	88	96*
Cc1cc(Nc2ncc(Cl)cc2Cl)n[nH]1	2	2.2*	3
SMILES	S aureus helic	Sa growth inh	HCMV NEC inh
CCCCN(C)Cc1ccncc1	6	112	-19
O=C(Nc1nnc(C2=COCCO2)o1)c1ccc(Cl)cc1	22	3.7*	-14
c1cc2c(cc1C1CCCCC1)c1c3n2CCCNC3CCC1 (centres undefined)	5	-0.8*	nt
Cc1ccc(C(C)NC(=O)CCc2nc(-c3cc4ccc(C)cc4[nH]c3=O)no2)cc1 (centres undefined)	nt	nt	-11
CCOc1ccc(N2C(=O)c3cc4ccsc4n3CC2(C)C(=O)NC2CCCCC2)cc1 (centres undefined)	nt	nt	-24
COc1ccc(Cn2c(SCC(=O)Nc3cccc(Cl)c3)nc3ncccc3c2=O)cc1	7	93	2
COc1ccc(-c2nnc(NC(=O)c3ccc(S(=O)(=O)N4CCCc5ccccc54)cc3)o2)cc1	5	92	2
CCOc1ccc(-n2c(-c3ccccc3)nc3c(cnn3-c3ccccc3)c2=O)cc1	nt	nt	-5
Cc1cc(C)c2c(=O)c(C(=O)O)coc2c1	nt	96	4
c1ccc(-c2cccc(-c3ccccn3)n2)nc1	12	2.4*	9
CCN(CC)Cc1nc2sc(C)c(C)c2c(=S)[nH]1	-13	-0.7*	-11
CCCc1cc(=O)[nH]c(SCC(=O)N(CC(C)C)C2CCS(=O)(=O)C2)n1 (centres undefined)	-5	80	-15
O=C(Nc1nnc(C2=COCCO2)o1)c1cccc2ccccc12	7	92	-28
COc1ccc(C(=O)Oc2ccc(C=C3C(=O)NC(=O)NC3=O)cc2Cl)cc1	nt	nt	76*
NS(=O)(=O)c1ccc(NC(=O)c2ccc3noc(-c4ccccc4)c3c2)cc1	nt	nt	-33
CN1/C(=C/C#N)Sc2ccccc21	-74	88	-3
Cc1cc(Cc2ccc(S(=O)(=O)N3CCN(C)CC3)cc2)c(=O)[nH]n1	nt	nt	-25
CC1SC(=N)N(c2ncc(Cc3ccccc3Cl)s2)C1=O (centres undefined)	1	-1.0*	nt
CCCSC(=S)c1c(C)[nH]n(-c2ccccc2)c1=O	-7	0.2*	-85
Cc1nnc(SC(C)C(=O)c2ccc(Br)cc2)n1C (centres undefined)	-8	78	-15
O=C(O)c1cc(C(=O)O)n(Cc2ccccc2Cl)n1	5	110	-26
O=C1CN(c2ccccc2)C(=Nc2ccccc2)S1	-2	104	7
CC(Oc1ccc(Br)cc1)C(N)=O (centres undefined)	10	102	-2
CC(=O)Nc1cc(OC(C)=O)c2nonc2c1OC(C)=O	3	0.9*	101*
Cc1nnc(SCC(=O)N(CC(C)C)C2CCS(=O)(=O)C2)s1 (centres undefined)	26*	91	-14
SMILES	S aureus helic	Sa growth inh	HCMV NEC inh
Cc1ccc(NC(=O)CSc2ncc3c(n2)-c2ccc(Cl)cc2N(C)S3(=O)=O)cc1F	nt	91	nt
CCN(CC)c1ccc2c(N3CCCCC3)cc(=O)oc2c1	-10	2.1*	-2
CCOc1ccc(-c2c(C#N)c(N)nc(SCC(=O)c3ccccc3)c2C#N)cc1	nt	nt	-11
C=CCSc1nc2c(c(=O)[nH]1)C(c1ccc(O)c(O)c1)CC(=O)N2 (centres undefined)	nt	nt	-7
Cc1nc(C(F)(F)F)ccc1C(=O)Sc1ccccc1	nt	95	nt
Cc1ccc(C)c(NC2=NC3CS(=O)(=O)CC3S2)c1 (centres undefined)	-16	nt	-6
Cc1ccc(CN(C(=O)c2ccccc2)C2CCS(=O)(=O)C2)cc1 (centres undefined)	10	116	-31
O=C(CSc1nncn1-c1ccccc1)NCc1ccccc1	2	97	-25
NC(=O)/C=C/C(=O)Nc1ccccc1Cl	nt	21	4
Cc1cc(-c2cn3nc(-c4ccccc4)c(-c4ccccc4)nc3n2)c(C)n1Cc1ccco1	-305	90	10
CCOc1cccc(OCC)c2c(C)nc(C)c1-2	7	105	-74
Cc1ncsc1CCn1nc(C(=O)NC2CC2)c2c1CCN(C(=O)C1Cc3ccccc3O1)C2 (centres undefined)	nt	nt	6
Cc1ccc(C(c2c(O)ccc3ccccc23)N2CCOCC2)o1 (centres undefined)	10	-0.6*	-19
CCCC(C(=O)Nc1cc(Cl)c(OC)cc1OC)N1Cc2ccccc2C1=O (centres undefined)	nt	nt	-6
CCOc1ccc(C(=O)c2cccs2)cc1	18	92	-9
Cc1ccccc1NC(=O)/C=C\C(N)=O	2	-0.5*	-8
COc1ccc(-c2n[nH]c(C(F)(F)F)c2-c2cc3ccccc3o2)c(O)c1	28	3.9*	-15
CCn1c2ccc(C)cc2c2nc(C)sc21	3	66	54*
C=CCc1c(CCC)nc(-c2ccccn2)[nH]c1=O	nt	-0.3*	-1
Cc1nc(-c2ccc3[nH]c(=O)oc3c2)cs1	18	-1.1*	-8
COc1ccc(Nc2nc(SC)nc(-c3ccccc3)c2C#N)cc1OC	-28	105	-13

Bioassay records (PubChem)
